Test results: PubChem BioAssay AID485364 (National Center for Advancing Translational Sciences (NCATS), 2010)
About 11,000 (3.1%) of roughly 360,000 compounds were called active. About 4% were inconclusive and are not listed. What follows is part of a selection rich in actives, with near analogues and random picks from the rest. A number with no mark means an inactive call. Calls follow the shape of the dose curve; as a rule, active = well fitted inhibition curve with a large enough effect; inconclusive = small, poorly fitted or top-dose-only effect; inactive = no such curve, though single readings can be large or run the other way.

molecular target: Schistosoma mansoni thioredoxin glutathione reductase (TGR) (UniProt Q962Y6); assay: qHTS Assay for the Inhibitors of Schistosoma Mansoni Peroxiredoxins; conditions: purified TGR, DTNB reduction, TNB absorbance 405 nm; series mostly up to 114 µM; activity change, negative = inhibition: at the top concentration; also: nearly all actives have a fitted effect of over 60% in size
Method in brief: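 TGR 20 nM + NADPH 100 uM (dispensed conc.), cpd preinc 15 min RT; start with NADPH (500 uM addition) then DTNB (15 mM addition). Kinetic TNB absorbance, 405 nm filter. Four-parameter Hill fit across titration.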
% is scaled to controls: 0 for no effect and ±100 for the full control effect; potency is read from the fitted curve at half-maximal effect.

| Compound | activity change, negative = inhibition [%] | Potency |
| --- | --- | --- |
| COc1cc(Br)cc(/C=N/c2ncn[nH]2)c1O | 5.17 |  |
| CCN(CC)S(=O)(=O)c1nnc(NC(=O)COc2ccccc2Cl)s1 | 9.78 |  |
| Cc1cc(OCC(=O)NCC2(N(C)C)CCCCC2)cc(C)c1Cl | 0.106 |  |
| CCOC(=O)c1c(NC(=O)c2cc(-c3ccc(Cl)cc3)on2)sc2c1CCCC2 | -7.21 |  |
| COc1ccc(C(=O)c2c3ccc([N+](=O)[O-])cc3[n+]([O-])n2CCCN)cc1 |  | 25.1 µM (active) |
| CCCCN(C(=O)c1ccc(C)o1)c1c(N)n(CCCC)c(=O)[nH]c1=O | -0.875 |  |
| Cc1c(-c2ccccc2)nc(N)c(C#N)c1-c1cccs1 | 3.35 |  |
| COc1ccc(NS(=O)(=O)c2ccc(NC(=S)NC(=O)CC(C)C)cc2)cc1 | -0.834 |  |
| CCCCN1C(=O)c2[nH]nc(-c3ccccc3O)c2C1c1cccc(OCc2ccccc2)c1 (stereo not drawn) | 10.1 |  |
| CN(C(=O)c1ccc2c(c1)N(Cc1cccc(Cl)c1)C(=O)c1ccccc1S2=O)C1CCCCC1 (stereo not drawn) | 13.3 |  |
| Cc1ccccc1NC(=O)c1c(NC(=O)c2ccccc2F)sc2c1CCC(C)C2 (stereo not drawn) | -0.827 |  |
| Cc1ccc(N(CC(=O)NCc2ccc(Cl)cc2)S(=O)(=O)N(C)C)cc1 | 6.61 |  |
| Cc1ccc(S(=O)(=O)NCC(C)NS(C)(=O)=O)cc1 (stereo not drawn) | -8.27 |  |
| Cc1ccc(NC(=O)CN2C(=O)CC(C)Sc3ccccc32)c(C)c1 (stereo not drawn) | -3.82 |  |
| Cc1ccc(Nc2nnc(-c3ccc(C)c(S(=O)(=O)N4CCCCC4)c3)c3ccccc23)cc1 | -0.898 |  |
| CC1CC(C)CN(CC(=O)Nc2ccc(S(N)(=O)=O)cc2)C1 (stereo not drawn) | -6.12 |  |
| Cc1ccccc1-c1nnc(SCC(=O)NCc2ccc3c(c2)OCO3)n1C | -18.6 |  |
| Cc1ccc(C(=O)Cn2cccn2)cc1 | 2.69 |  |
| O=C(Nc1ccc(N2CCOCC2)cc1)c1ccc2c(c1)OCO2 | 3 |  |
| O=C(C1=C[C@H](c2ccc(C(F)(F)F)cc2)C[C@H](OCc2ccc(CO)cc2)O1)N1CCN(Cc2ccccc2)CC1 |  | 28.2 µM (active) |
| COc1ccc(CCNC2=CC(=O)CC(C)(C)C2)cc1 | 2 |  |
| NC(=O)C1CCN(C(=O)/C(=C/c2ccco2)NC(=O)c2ccccc2)CC1 | -24.6 |  |
| Fc1ccc(C(Nc2ccc(Cl)c(C(F)(F)F)c2)c2nnc(-c3ccccc3)o2)cc1 (stereo not drawn) | -1.3 |  |
| Cc1ccc(/C=C/C(=O)Nc2cc(S(=O)(=O)N3CCCCCC3)ccc2OCC(F)(F)F)o1 | -10.1 |  |
| S=C(Nc1cccnc1)Nc1ccccn1 | -24.5 |  |
| Cc1ccccc1-c1nc2cc(NC(=O)c3cccc(OCCC(C)C)c3)ccc2o1 | 8.98 |  |

| Compound | activity change, negative = inhibition [%] | Potency |
| --- | --- | --- |
| CCOC(=O)C1(Cc2ccccc2C)CCCN(C(=O)CCc2c(C)noc2C)C1 (stereo not drawn) | -9.49 |  |
| O=C(O)c1ccccc1NC(=O)c1ccccc1-c1ccccc1C(=O)O | -11.9 |  |
| O=C(Nc1ccc(S(=O)(=O)Nc2ccccn2)cc1)c1ccccc1 | -35.5 |  |
| O=C(c1ccc2c(c1)N(Cc1ccccc1F)C(=O)c1ccccc1S2(=O)=O)N1CCOCC1 | -5.87 |  |
| COc1ccc(/C=C(/NC(=O)c2ccco2)C(=O)Nc2ccc(C(C)=O)cc2)cc1 | -6.99 |  |
| Cc1nc2sc3c(c2c(=O)n1NC(=O)CCl)CCCC3 |  | 39.8 µM (active) |
| Cc1ccccc1-c1nc(CS(=O)(=O)CC(=O)Nc2cc(Cl)cc(Cl)c2)c(C)o1 | -0.424 |  |
| CCCCN(C(=O)/C=C/c1ccco1)c1c(N)n(CC(C)C)c(=O)[nH]c1=O |  | 44.7 µM (active) |
| S=C(NCCc1ccccc1)NCC1CCCO1 (stereo not drawn) | -0.609 |  |
| COCCNC(=O)CSc1nc(-c2ccccc2)[nH]c1-c1ccc(C)cc1 | 4.66 |  |
| CCOc1ccc(-c2cc3c(=O)n(CC(=O)NCc4ccc(OC)cc4)ccn3n2)cc1 | 7.47 |  |
| CC(=O)c1ccc(NC(=O)c2nc3nc(C)cc(C(F)F)n3n2)cc1 | -2.5 |  |
| COc1ccc(CNC(=O)COC(=O)/C=C/c2ccc(S(=O)(=O)N3CCOCC3)cc2)cc1 | 4.4 |  |
| CC(C)(C)C1C/C(=C/c2ccco2)C(=O)/C(=C/c2ccco2)C1 (stereo not drawn) |  | 39.8 µM (active) |
| COc1ccc(S(=O)(=O)/N=C2\C=C(NS(=O)(=O)c3ccccc3)C(=O)c3ccccc32)cc1 |  | 35.5 µM (active) |
| COc1ccccc1/C=C/C(=O)NC(=S)N1CCOCC1 | -5.17 |  |
| O=C(CC1Oc2ccc(Cl)cc2NC1=O)NCc1ccccc1 (stereo not drawn) | -12.8 |  |
| Cc1ccccc1CSc1nc2c([nH]c3ccccc32)c(=O)n1C | 7.19 |  |
| O=S(=O)(Nc1ccc2nc(-c3cccc(Cl)c3)oc2c1)c1ccccc1 | -2.42 |  |
| O=C1CC[C@H](O)CCN1[C@H](CSc1ccc(Br)cc1)Cc1ccccc1 | -6.32 |  |
| COC(=O)c1ccc(OC(=O)c2cnccn2)cc1 |  | 56.2 µM (active) |
| Cc1ccc(N(Cc2cc(=O)[nH]c3ccccc23)C(=O)CCl)cc1 |  | 3.16 µM (active) |
| O=C(/C=C/c1ccco1)NC(=S)N1CCCCC1 |  | 25.1 µM (active) |
| COC(=O)c1nc(NC(=O)c2ccc(C(C)(C)C)cc2)n[nH]1 | 3.65 |  |
| CCc1ccc(CCC(=O)Nc2ccc(S(N)(=O)=O)cc2)o1 |  | 50.1 µM (active) |
| CCOc1ccc(C(C)=O)cc1COC(=O)c1cnc(Cl)c(Cl)c1 | -19.2 |  |

| Compound | activity change, negative = inhibition [%] | Potency |
| --- | --- | --- |
| O=C(NCc1ccccc1)C1=C[C@@H](c2ccc(C(F)(F)F)cc2)C[C@@H](OCc2ccc(CO)cc2)O1 | -28.1 |  |
| COc1cc(NS(=O)(=O)c2ccc(NC(=O)c3ccc(S(=O)(=O)N4CCCCC4)cc3)cc2)ncn1 | -3.68 |  |
| CC(=O)Oc1cccc(N2C(=O)CC(Nc3ccc(N4CCOCC4)cc3)C2=O)c1 (stereo not drawn) |  | 22.4 µM (active) |
| Cc1ccc(S(=O)(=O)N(Cc2nc(-c3ccc(Cl)cc3)no2)C2CCCCC2)cc1 | 10.4 |  |
| Cc1ccccc1-c1nc2scc(CCNC(=O)C(=O)Nc3ccc(F)cc3F)n2n1 | 0.0736 |  |
| CCCCN(C)CCCNC(=O)CN1N=C(c2ccc(OC)cc2)CCC1=O | 2.84 |  |
| O=C(NCCc1ccccc1)c1ccc2c(c1)N(Cc1ccccc1)C(=O)c1ccccc1S2(=O)=O | -6.43 |  |
| Cc1cc(C)c(C#N)c(SCc2[nH]nc3c2C(c2ccccc2)C(C#N)=C(N)O3)n1 (stereo not drawn) |  | 22.4 µM (active) |
| Cc1ccc(Cl)cc1NC(=O)NC1COc2ccccc2C1 (stereo not drawn) | 2.72 |  |
| CCCn1c(=N)n(CC(O)COc2ccccc2OC)c2ccccc21 (stereo not drawn) | 4.68 |  |
| CC(=O)Nc1ccc(N2C(=O)C3C4C=CC(CC4)C3C2=O)cc1 (stereo not drawn) | -9.16 |  |
| Cc1ccc(Cn2c(=O)n(Cc3nc(-c4ccccc4)no3)c(=O)c3cc4c(cc32)OCO4)cc1 | -1.74 |  |
| CC(C)(C)c1ccc(/C=C2\Oc3c(ccc(O)c3CN3CCN(CCO)CC3)C2=O)cc1 |  | 50.1 µM (active) |
| O=C(Nc1ccc(Oc2ccccc2)cc1)C1CCN(S(=O)(=O)c2ccc(Cl)cc2)CC1 | -7.31 |  |
| Cn1c(C(=O)N2CCC(C(=O)N3CCN(c4ccccc4)CC3)CC2)cc2sccc21 | 1.1 |  |
| CC(C)(C)c1ccc(/C=C/C(=O)NC2CCS(=O)(=O)C2)cc1 (stereo not drawn) | 12.1 |  |
| COc1ccc(-n2c(=O)c3sc4ccccc4c3n(CC(=O)Nc3cccc(C)c3)c2=O)cc1 | -0.518 |  |
| Cc1ccc(/C=C/C(=O)OCC(=O)NCc2ccc(Cl)cc2)o1 |  | 25.1 µM (active) |
| Cc1ccc(NC(=O)C(Cc2ccccc2)NS(=O)(=O)c2ccc3c(c2)oc(=O)n3C)cc1C (stereo not drawn) | -0.776 |  |
| CC1CCCN(S(=O)(=O)c2ccc(-c3ccc(=O)[nH]n3)o2)C1 (stereo not drawn) |  | 28.2 µM (active) |
| CCCC12CN3CC(C)(CN(C1)C3c1ccccc1Cl)C2=O (stereo not drawn) | 8.29 |  |
| Cc1ccc(N2C(=O)C3C4C=CC(CC4)C3C2=O)cc1Cl (stereo not drawn) |  | 25.1 µM (active) |
| Cc1ccc(N2C(=O)C3C4C=CC(CC4)C3C2=O)cc1Br (stereo not drawn) | -3.52 |  |
| CC1Cc2cc(S(=O)(=O)CCC(=O)NCc3ccc(Cl)cc3)ccc2N1C(=O)C1CC1 (stereo not drawn) | 2.16 |  |
| COC(=O)COc1ccc2c(c1C)O/C(=C\c1ccco1)C2=O |  | 10 µM (active) |
| Cc1ccc(N(Cc2cc3ccccc3[nH]c2=O)C(=O)c2cccs2)cc1 | -7.78 |  |

| Compound | activity change, negative = inhibition [%] | Potency |
| --- | --- | --- |
| NC(=O)CCN1CCN(S(=O)(=O)/C=C/c2ccccc2)CC1 | -0.515 |  |
| CCn1c(=O)cc(SCC(=O)NCc2ccc3c(c2)OCO3)c2ccccc21 | -0.229 |  |
| O=S(=O)(c1ccc(Br)cc1)c1nc(-c2ccccc2)oc1NCc1cccnc1 | 2.3 |  |
| Cc1csc2nc(COC(=O)c3ccccc3NC(=O)c3ccccc3Cl)cc(=O)n12 | 1.82 |  |
| S=C(NCC1CCCO1)N1CCN(c2ccc(Cl)c(Cl)c2)CC1 (stereo not drawn) | 3.15 |  |
| Cc1ccc(Nc2c(-c3ccc(C)cc3)nc3cnccn23)cc1 | -3.11 |  |
| COc1ccc(/C=C/C(=O)NC(=S)N2CCCC(C(N)=O)C2)cc1 (stereo not drawn) | 3.32 |  |
| CNc1ccc(NC(C)=O)cc1[N+](=O)[O-] | 4.44 |  |
| COc1ccc(CCN2C(=O)c3oc4cc(C)cc(C)c4c(=O)c3C2c2ccccc2F)cc1OC (stereo not drawn) | -9.97 |  |
| CCOC(=O)C(NS(=O)(=O)c1ccc(C)cc1)(C(F)(F)F)P(=O)(OCC(C)C)OCC(C)C (stereo not drawn) |  | 22.4 µM (active) |
| Cc1cc(OC(=O)c2ccc(Cl)cc2)cc(=O)n1C |  | 44.7 µM (active) |
| COc1ccc(CNc2nc(-c3ccc(Cl)cc3)nn2S(=O)(=O)c2ccc(C)cc2)cc1 | -0.796 |  |
| O=S(=O)(c1cc(Cl)ccc1Cl)N1CCN(Cc2ccco2)CC1 | -16.2 |  |
| CC(=O)c1c(C)n(S(=O)(=O)c2ccc(Cl)cc2)c2ccc(NS(=O)(=O)c3ccc(Cl)cc3)cc12 | -17.9 |  |
| COc1ccc(Cl)cc1NC(=O)CSc1nc(=O)[nH]c2c1CCCC2 | -13.1 |  |
| CCCCn1c(N)c(N(CC)C(=O)/C=C/c2ccco2)c(=O)[nH]c1=O |  | 22.4 µM (active) |
| Fc1cc(Br)ccc1NC(=S)Nc1cccnc1 |  | 10 µM (active) |
| COc1ccccc1N1CCN(C(CNC(=O)Oc2ccccc2)c2cccnc2)CC1 (stereo not drawn) | 0.19 |  |
| COC(=O)c1ccc(COC(=O)c2cnccn2)cc1 | 2.29 |  |
| COc1ccc(OC)c(CNC(=O)Cn2nc(C)c3c(C)n(-c4ccccc4)nc3c2=O)c1 | -0.771 |  |
| CCc1ccc(N2C(=O)CN(S(=O)(=O)CC)CC2(C)C(=O)NC2CCCCC2)cc1 (stereo not drawn) | -1.55 |  |
| CC(=O)Nc1ccc(NC(=O)C2CCCN(S(=O)(=O)c3ccc4c(c3)CCCC(=O)N4)C2)cc1 (stereo not drawn) | 10.8 |  |
| COc1cc(Cn2c(N)c(C(=O)NCc3ccco3)c3nc4ccccc4nc32)cc(OC)c1OC |  | 7.08 µM (active) |
| CCOc1ccc(CNC(=O)CCc2c(C)nn(-c3ccc(N4CCCCC4)nn3)c2C)cc1 | -3.22 |  |
| CCOC(=O)c1ccc(COC(=O)c2cc(=O)[nH]c3ccccc23)o1 | -15.9 |  |
